According to PubChem BioAssay (Tox21):
Records with an inconclusive call do not appear. Entries that show only a call come without a potency. Active and inactive are the calls of the source. Calls come from the whole dose curve.

target: 5-hydroxytryptamine receptor 2A (Homo sapiens) (UniProt P28223); assay: 5-hydroxytryptamine receptor 2A (HTR2A) small molecule agonists, cell-based qHTS assay (AID 1963587); details: HTR2A-CHO cells, calcium flux fluorescence, agonist mode; series mostly up to 76.8 µM; note: nearly all actives have a fitted effect of over 30% in size
Procedure, shortened: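 Kinetic calcium-flux fluorescence (2 min, 1 sec intervals) after compound addition in agonist mode. HTR2A-CHO cells were cultured 18 h, then dye-loaded 1 h at 37 C.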

Chain of 5-hydroxytryptamine receptor 2A (Homo sapiens) (P28223 whole entry, looked up): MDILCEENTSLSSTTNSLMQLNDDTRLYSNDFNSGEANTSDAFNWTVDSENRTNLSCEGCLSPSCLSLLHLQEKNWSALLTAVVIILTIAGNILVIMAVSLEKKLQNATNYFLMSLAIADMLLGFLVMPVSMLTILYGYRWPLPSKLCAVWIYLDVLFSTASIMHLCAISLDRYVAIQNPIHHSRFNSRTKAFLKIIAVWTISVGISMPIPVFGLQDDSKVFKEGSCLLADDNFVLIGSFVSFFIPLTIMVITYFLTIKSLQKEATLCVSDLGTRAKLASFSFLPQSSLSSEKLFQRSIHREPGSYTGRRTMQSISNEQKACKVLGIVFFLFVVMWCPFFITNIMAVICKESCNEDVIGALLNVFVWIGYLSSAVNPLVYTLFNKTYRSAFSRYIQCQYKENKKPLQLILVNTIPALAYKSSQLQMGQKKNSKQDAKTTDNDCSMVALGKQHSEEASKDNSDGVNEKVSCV

SMILES	activation	Potency
Cc1cc(C)c(N=Nc2c(O)c(S(=O)(=O)O)cc3cc(S(=O)(=O)O)ccc23)cc1C	-1.44% [at 7.02 µM] (inactive)	
CC(=O)Nc1c(I)cc(I)c(C(=O)O)c1I		inactive
C=COCCOCCOCCOC=C		inactive
O=C1OC(=O)c2ccc3c4c(ccc1c24)C(=O)OC3=O		inactive
COc1ccc2cc(C=O)ccc2c1		inactive
Cc1occc1S		inactive
CCCN1CCCC[C@H]1C(=O)Nc1c(C)cccc1C		inactive
Cc1ccc(NC(=O)N(C)C)cc1NC(=O)N(C)C		inactive
CCN(CC)CCN		inactive
O=[N+]([O-])c1ccccc1Nc1ccccc1		inactive
NC(=O)c1ncn([C@@H]2O[C@H](CO)[C@@H](O)[C@H]2O)c1O		inactive
O=C(O)[C@@H]1[C@H]2C[C@H]3c4[nH]c5ccccc5c4CCN3C[C@@H]2CC[C@@H]1O		inactive
CC1(C)C(C=C(Cl)Cl)C1C(=O)OCc1cccc(Oc2ccccc2)c1 (stereo not given)		inactive
O=C(O)c1ccccc1OP(=O)(O)O		inactive
CCCCN(CCO)CCO		inactive
COC(OC)C(C)c1ccccc1 (stereo not given)		inactive
Nc1cc(=O)[nH]c(N)n1		inactive

SMILES	activation	Potency
CCOC(OCC)OCC		inactive
C=CCOC(=O)CCCCCC		inactive
O=C(O)[C@@H](O)[C@H](O)[C@H](O)[C@@H](O)C(=O)O		inactive
CCCCCCCCCC(C)=O		inactive
CCCCCCCCCCCCC(=O)O		inactive
Cc1ccc(S(=O)(=O)NC(=O)NC2CCCC2)cc1		inactive
CCCC(=O)c1ccccc1		inactive
NC(=O)c1cccc([N+](=O)[O-])c1		inactive
COc1c2ccoc2cc2oc(=O)ccc12		inactive
CC(C)c1cccc(C(C)C)c1N		inactive
Cc1cccc(Cl)c1		inactive
CO[Si](C)(C)OC		inactive
COCc1ccc(COC)cc1		inactive
c1c[nH]cn1		inactive
OC1(c2ccc(Cl)cc2)CCNCC1		inactive
C1CCCCC1		inactive
Cc1ccc(C(C)c2ccc(C)c(C)c2)cc1C		inactive

target: Muscarinic acetylcholine receptor M1 (Homo sapiens) (UniProt P11229); assay: Cholinergic receptor muscarinic 1 (CHRM1) small molecule antagonists, cell-based qHTS assay (AID 1963588); details: CHRM1-CHO antagonist mode, calcium flux fluorescence; series mostly up to 61.5 µM; note: nearly all actives have a fitted effect of over 40% in size
Procedure, shortened: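 CHRM1-CHO calcium-flux assay, antagonist mode. Cells were seeded 18 h, dye-loaded 1 h at 37 C and given compound for 5 min at RT, then acetylcholine was added at 50nM. FDSS fluorescence was read 3 min; 15 concentrations, three runs.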

Chain of Muscarinic acetylcholine receptor M1 (Homo sapiens) (P11229 whole entry, looked up): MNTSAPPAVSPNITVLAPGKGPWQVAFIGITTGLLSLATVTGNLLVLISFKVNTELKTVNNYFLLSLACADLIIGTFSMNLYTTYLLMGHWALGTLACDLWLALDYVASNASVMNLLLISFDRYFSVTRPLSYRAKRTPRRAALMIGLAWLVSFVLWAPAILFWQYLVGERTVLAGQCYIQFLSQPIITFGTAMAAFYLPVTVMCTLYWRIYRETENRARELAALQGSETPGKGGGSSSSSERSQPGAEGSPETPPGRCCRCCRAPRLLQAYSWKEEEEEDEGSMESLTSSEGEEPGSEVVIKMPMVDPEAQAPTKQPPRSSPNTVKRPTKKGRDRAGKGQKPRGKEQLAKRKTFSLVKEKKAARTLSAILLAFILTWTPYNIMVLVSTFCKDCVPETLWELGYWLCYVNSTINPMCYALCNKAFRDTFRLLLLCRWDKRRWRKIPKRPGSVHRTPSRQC

SMILES	Potency
CC(=O)Nc1c(I)cc(I)c(C(=O)O)c1I	inactive
CC(=O)[O][Al][O]C(C)=O	inactive
COc1ccc2cc(C=O)ccc2c1	inactive
CCCN1CCCC[C@H]1C(=O)Nc1c(C)cccc1C	inactive
Cc1ccc(NC(=O)N(C)C)cc1NC(=O)N(C)C	inactive
CCN(CC)CCN	inactive
O=[N+]([O-])c1ccccc1Nc1ccccc1	inactive
NC(=O)c1ncn([C@@H]2O[C@H](CO)[C@@H](O)[C@H]2O)c1O	inactive
O=C(O)[C@@H]1[C@H]2C[C@H]3c4[nH]c5ccccc5c4CCN3C[C@@H]2CC[C@@H]1O	inactive
CC1(C)C(C=C(Cl)Cl)C1C(=O)OCc1cccc(Oc2ccccc2)c1 (stereo not given)	inactive
O=C(O)c1ccccc1OP(=O)(O)O	inactive
CCCCN(CCO)CCO	inactive
COC(OC)C(C)c1ccccc1 (stereo not given)	inactive
Nc1cc(=O)[nH]c(N)n1	inactive
CCOC(OCC)OCC	inactive
C=CCOC(=O)CCCCCC	inactive

SMILES	Potency
O=C(O)[C@@H](O)[C@H](O)[C@H](O)[C@@H](O)C(=O)O	inactive
CCCCCCCCCC(C)=O	inactive
OC/C=C/CO	inactive
CCCCCCCCCCCCC(=O)O	inactive
Cc1ccc(S(=O)(=O)NC(=O)NC2CCCC2)cc1	inactive
CCCC(=O)c1ccccc1	inactive
COc1c2ccoc2cc2oc(=O)ccc12	inactive
CCCCCCCCC1CCC(=O)O1 (stereo not given)	inactive
Cc1cccc(Cl)c1	inactive
CO[Si](C)(C)OC	inactive
COCc1ccc(COC)cc1	inactive
c1c[nH]cn1	inactive
OC1(c2ccc(Cl)cc2)CCNCC1	inactive
C1CCCCC1	inactive
Cc1ccc(C(C)c2ccc(C)c(C)c2)cc1C	inactive
